Data taken from PubChem BioAssay AID624405 (Broad Institute, 2012).
Among all 1,900 compounds or so, about 250 (13%) were called active. Not shown: some 4% with an inconclusive outcome. A selection follows. Measured potencies and affinities stand elsewhere. A number with no mark means an inactive call.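 The calls were made as follows: active = fitted curve reaches 40% rescue activity at or below the top valid dose, in every test run; inconclusive = test runs disagree, some active and some inactive; inactive = every run misses the threshold or moves the wrong way.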

experiment: suppressors of statin myotoxicity in myotubes, dose response, cell-based, C2C12 myotubes, ATP luminescence, cherry pick (AID 624405); conditions: C2C12 myotubes + simvastatin, 48 h, scaled: DMSO wells 0, geranylgeraniol wells 100; series mostly up to 19.5 µM; rescue activity (ATP increase): at the top concentration;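 also: myotubes are challenged with simvastatin at 10 µM to lower ATP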

Row | SMILES | rescue activity (ATP increase)
1 | Cc1ccc(N2N=C(C(=O)O)CCC2=O)cc1Cl | 16.1%
2 | CC(C(=O)NCC1CCCO1)n1cccc1C(=O)c1ccccc1 (configuration not stated) | 13%
3 | C=C(C)C1CC=C(C)/C(=N/NC(=O)c2ccc(NC(=O)CC)cc2)C1 (configuration not stated) | -9.09%
4 | COc1ccc(NC(=O)c2cc(-c3cccs3)on2)cc1 | -2.21%
5 | c1ccc(Nc2nc(-c3cccs3)cs2)nc1 | 26%
6 | C/C(=N/Nc1nc(-c2ccc(Cl)cc2)cs1)c1cccs1 | -40.2%
7 | Cc1cc(C(=O)Nc2ccc3c(c2)C(=O)N(C)[C@@H]2CC[C@@H](CC(=O)N[C@H](C)c4ccccc4)O[C@@H]2CO3)no1 | 26.1%
8 | CCOC(=O)N1CCN(C(=O)Cc2ccsc2)CC1 | -30.6%
9 | CC(C)[C@H](NS(=O)(=O)c1ccccc1)C(=O)OCC(=O)NC(=O)NC1CCCCC1 | -10.8%
10 | C[C@@H]1CN([C@@H](C)CO)C(=O)c2cccc(NS(=O)(=O)c3cccs3)c2O[C@@H]1CN(C)C(=O)Nc1ccc(C(F)(F)F)cc1 | -7.49%
11 | C[C@H](CO)N1C[C@H](C)[C@H](CN(C)C(=O)Nc2ccc(F)cc2)OCCCC[C@H](C)Oc2ccc(NC(=O)Cc3ccccc3)cc2C1=O | -7.95%
12 | Fc1ccc(CSc2nnc(CN3CCOCC3)n2-c2ccccc2)c(Cl)c1 | -26.3%
13 | COc1ccc(S(=O)(=O)Nc2ccc3c(c2)C(=O)N([C@H](C)CO)C[C@H](C)[C@H](CN(C)S(=O)(=O)c2ccc(F)cc2)OCCCC[C@@H](C)O3)cc1 | 19.6%
14 | C[C@H]1CN([C@@H](C)CO)C(=O)Cc2cc(NS(=O)(=O)c3ccc(F)cc3)ccc2O[C@H]1CN(C)Cc1ccccc1 | 29.1%
15 | COc1ccc(S(=O)(=O)Nc2ccc3c(c2)CC(=O)N([C@@H](C)CO)C[C@@H](C)[C@H](CN(C)Cc2ccc(Cl)c(Cl)c2)O3)cc1 | 19.7%
16 | COc1ccc(CN(C)C[C@@H]2Oc3ccc(NS(=O)(=O)c4ccc(F)cc4)cc3CC(=O)N([C@H](C)CO)C[C@H]2C)cc1 | 35.2% [at 21 µM]
17 | C[C@@H]1CN([C@@H](C)CO)C(=O)Cc2cc(NS(=O)(=O)c3ccc(Cl)cc3)ccc2O[C@H]1CN(C)Cc1ccc(-c2ccccc2)cc1 | 28.9%
18 | COc1ccc(CN(C)C[C@@H]2Oc3ccc(NS(=O)(=O)c4ccc(Cl)cc4)cc3CC(=O)N([C@H](C)CO)C[C@H]2C)cc1 | 34.8%
19 | COc1ccc(S(=O)(=O)Nc2ccc3c(c2)CC(=O)N([C@@H](C)CO)C[C@H](C)[C@H](CN(C)Cc2ccc(Cl)c(Cl)c2)O3)cc1 | 14.6%
20 | COc1ccc(S(=O)(=O)Nc2ccc3c(c2)C(=O)N([C@@H](C)CO)C[C@@H](C)[C@@H](CN(C)S(=O)(=O)c2ccc(F)cc2)OCCCC[C@H](C)O3)cc1 | 28.1%
21 | COc1ccc(N=C2S/C(=C\c3cc(C)n(C)c3C)C(=O)N2CC(C)C)cc1 | -33.1%
22 | COc1ccc(NC(=O)Nc2ccc3c(c2)C(=O)N([C@H](C)CO)C[C@H](C)[C@H](CN(C)Cc2ccc(C(F)(F)F)cc2)OCCCC[C@H](C)O3)cc1 | -42.8%
23 | C[C@@H]1CN([C@H](C)CO)C(=O)Cc2cc(NC(=O)CCC(F)(F)F)ccc2O[C@H]1CN(C)Cc1ccc(Oc2ccccc2)cc1 | 17.4% [at 21 µM]
24 | CN(C)S(=O)(=O)c1ccc(C(=O)NCCOc2ccc(F)cc2)cc1 | -10.8%

Row | SMILES | rescue activity (ATP increase)
25 | COc1ccc(S(=O)(=O)Nc2ccc3c(c2)C(=O)N([C@H](C)CO)C[C@H](C)[C@H](CN(C)S(=O)(=O)c2cccs2)OCCCC[C@H](C)O3)cc1 | 5.74%
26 | C[C@@H]1CCCCO[C@@H](CN(C)S(C)(=O)=O)[C@H](C)CN([C@@H](C)CO)C(=O)c2cc(NS(=O)(=O)c3ccc(F)cc3)ccc2O1 | 16.5%
27 | Cc1oc(C(=O)O)cc1COc1cccc2cccnc12 | -12.5%
28 | c1ccc2c(c1)CCN(Cc1nnnn1Cc1ccc3c(c1)OCO3)C2 | -2.57%
29 | Cc1ccc(C(O)CN2C3=NCCN3c3ccccc32)cc1 (configuration not stated) | 2.99%
30 | C[C@@H]1CN([C@H](C)CO)C(=O)Cc2cc(NC(=O)Nc3cccc4ccccc34)ccc2O[C@@H]1CN(C)S(=O)(=O)c1cccs1 | 9.53%
31 | C[C@H](CO)N1C[C@H](C)[C@@H](CN(C)C(=O)Nc2ccc(F)cc2)Oc2ccc(NC(=O)Cc3cn(C)c4ccccc34)cc2CC1=O | 4.12% [at 10 µM]
32 | Cc1ccc(S(=O)(=O)N(C)C[C@@H]2Oc3ccc(NS(=O)(=O)c4ccc(F)cc4)cc3C(=O)N([C@H](C)CO)C[C@@H]2C)cc1 | 21.7% [at 21 µM]
33 | COc1ccc(S(=O)(=O)Nc2ccc3c(c2)CC(=O)N([C@H](C)CO)C[C@H](C)[C@@H](CN(C)S(=O)(=O)c2ccc(C)cc2)O3)cc1 | 16.2%
34 | C[C@H]1CN([C@@H](C)CO)C(=O)c2cc(NS(=O)(=O)c3ccc(F)cc3)ccc2O[C@@H]1CN(C)S(=O)(=O)c1ccc(F)cc1 | 12% [at 21 µM]
35 | Cc1ccc(S(=O)(=O)Nc2ccc3c(c2)CC(=O)N([C@@H](C)CO)C[C@@H](C)[C@H](CN(C)S(=O)(=O)c2ccc(C)cc2)O3)cc1 | 22.9%
36 | C[C@@H]1CN([C@@H](C)CO)C(=O)Cc2cc(NC(=O)Nc3cccc4ccccc34)ccc2O[C@@H]1CN(C)S(=O)(=O)c1ccc(Cl)cc1 | 8.86%
37 | Cc1ccc(S(=O)(=O)Nc2ccc3c(c2)CC(=O)N([C@H](C)CO)C[C@H](C)[C@H](CN(C)S(=O)(=O)c2ccc(C)cc2)O3)cc1 | 19.9%
38 | O=C(O)c1nn(-c2ccccc2)nc1-c1nn(-c2ccccc2)nc1C(=O)O | 8.4%
39 | O=S(=O)(NN=C1CCCCC1)c1ccccc1 | 2.86%
40 | CC1(C)NC(=O)N(CC(O)Cn2nnc3ccccc32)C1=O (configuration not stated) | 16.7%
41 | C[C@H](CO)N1C[C@H](C)[C@@H](CN(C)C(=O)C2CCC2)Oc2ncc(C#Cc3cccc(F)c3)cc2C1=O | 0.264%
42 | Nn1c(SCC(=O)N2CCN(S(=O)(=O)c3ccccc3)CC2)nnc1-c1cccs1 | -6.28%
43 | Cc1ccc(S(=O)(=O)Nc2ccc3c(c2)CC(=O)N([C@@H](C)CO)C[C@@H](C)[C@H](CN(C)Cc2ccc(C(F)(F)F)cc2)O3)cc1 | 35.9%
44 | Cc1ccc(C(=O)N2CCSCC2)cc1 | -3.87%
45 | CSCCC(NC(N)=O)C(=O)NCC1CCCCC1 (configuration not stated) | 1.42%
46 | Cc1ccc(N2CCN(/N=C/c3sccc3C)CC2)cc1 | 5.86%
47 | Cc1noc(C)c1S(=O)(=O)Nc1ccc2c(c1)C(=O)N([C@H](C)CO)C[C@H](C)[C@H](CN(C)S(=O)(=O)c1cccs1)OCCCC[C@H](C)O2 | -0.171% [at 21 µM]
